According to article PMC7826789 (International Journal of Molecular Sciences, 2021):

What was measured:
Conditions in all cases: Compound Concentration (nM):1000
PDGFRB = system: PDGFRB
PDPK1 = system: PDPK1
PFCDPK1(P.falciparum) = system: T1, PFCDPK1(P.falciparum)
T1 construct: gene CDPK1

PFPK5(P.falciparum) = system: T2, PFPK5(P.falciparum)
T2 construct: gene MAL13P1.279

PFTAIRE2 = system: T3, PFTAIRE2
T3 construct: gene CDK15

PFTK1 = system: T4, PFTK1
T4 construct: gene CDK14

PHKG1 = system: PHKG1
PHKG2 = system: PHKG2
PIK3C2B = system: PIK3C2B
PIK3C2G = system: PIK3C2G
PIK3CA(C420R) = system: PIK3CA(C420R)
PIK3CA(E542K) = system: PIK3CA(E542K)
PIK3CA(E545A) = system: PIK3CA(E545A)
PIK3CA(E545K) = system: PIK3CA(E545K)
PIK3CA(H1047L) = system: PIK3CA(H1047L)
PIK3CA(H1047Y) = system: PIK3CA(H1047Y)
PIK3CA(I800L) = system: PIK3CA(I800L)
PIK3CA(M1043I) = system: PIK3CA(M1043I)
PIK3CA(Q546K) = system: PIK3CA(Q546K)
PIK3CA = system: PIK3CA
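Further: KINOMEscan scanMAX binding as percent activity remaining versus control; lower means stronger binding.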

CCS(=O)(=O)c1ccc(OC)c(Nc2ncc(-c3cccc(OC)c3)o2)c1 [GW580509X]
Percent Control (PDGFRB): 9.7% | Percent Control (PDPK1): 100% | Percent Control (PFCDPK1(P.falciparum)): 7.8% | Percent Control (PFPK5(P.falciparum)): 100% | Percent Control (PFTAIRE2): 100% | Percent Control (PFTK1): 100% | Percent Control (PHKG1): 100% | Percent Control (PHKG2): 100% | Percent Control (PIK3C2B): 100% | Percent Control (PIK3C2G): 97% | Percent Control (PIK3CA(C420R)): 100% | Percent Control (PIK3CA(E542K)): 100% | Percent Control (PIK3CA(E545A)): 100% | Percent Control (PIK3CA(E545K)): 100% | Percent Control (PIK3CA(H1047L)): 100% | Percent Control (PIK3CA(H1047Y)): 98% | Percent Control (PIK3CA(I800L)): 100% | Percent Control (PIK3CA(M1043I)): 100% | Percent Control (PIK3CA(Q546K)): 100% | Percent Control (PIK3CA): 100%

COc1ccccc1-c1cc(/C=C2\C(=O)Nc3ncc(Br)cc32)cc(Br)c1O [GW442130X]
Percent Control (PDGFRB): 72% | Percent Control (PDPK1): 89% | Percent Control (PFCDPK1(P.falciparum)): 100% | Percent Control (PFPK5(P.falciparum)): 100% | Percent Control (PFTAIRE2): 100% | Percent Control (PFTK1): 100% | Percent Control (PHKG1): 100% | Percent Control (PHKG2): 100% | Percent Control (PIK3C2B): 59% | Percent Control (PIK3C2G): 87% | Percent Control (PIK3CA(C420R)): 78% | Percent Control (PIK3CA(E542K)): 100% | Percent Control (PIK3CA(E545A)): 76% | Percent Control (PIK3CA(E545K)): 100% | Percent Control (PIK3CA(H1047L)): 100% | Percent Control (PIK3CA(H1047Y)): 50% | Percent Control (PIK3CA(I800L)): 100% | Percent Control (PIK3CA(M1043I)): 60% | Percent Control (PIK3CA(Q546K)): 100% | Percent Control (PIK3CA): 83%

COc1ccc2c(-c3ccnc(Nc4cccc(OC(F)(F)F)c4)n3)cnn2n1 [GW810372X]
Percent Control (PDGFRB): 100% | Percent Control (PDPK1): 100% | Percent Control (PFCDPK1(P.falciparum)): 81% | Percent Control (PFPK5(P.falciparum)): 100% | Percent Control (PFTAIRE2): 100% | Percent Control (PFTK1): 100% | Percent Control (PHKG1): 100% | Percent Control (PHKG2): 100% | Percent Control (PIK3C2B): 100% | Percent Control (PIK3C2G): 74% | Percent Control (PIK3CA(C420R)): 86% | Percent Control (PIK3CA(E542K)): 100% | Percent Control (PIK3CA(E545A)): 90% | Percent Control (PIK3CA(E545K)): 97% | Percent Control (PIK3CA(H1047L)): 75% | Percent Control (PIK3CA(H1047Y)): 82% | Percent Control (PIK3CA(I800L)): 91% | Percent Control (PIK3CA(M1043I)): 100% | Percent Control (PIK3CA(Q546K)): 100% | Percent Control (PIK3CA): 100%

COc1ccc(COc2ccc(Cc3cnc(N)nc3N)cc2OC)cc1 [GW632580X]
Percent Control (PDGFRB): 92% | Percent Control (PDPK1): 100% | Percent Control (PFCDPK1(P.falciparum)): 70% | Percent Control (PFPK5(P.falciparum)): 71% | Percent Control (PFTAIRE2): 80% | Percent Control (PFTK1): 74% | Percent Control (PHKG1): 100% | Percent Control (PHKG2): 96% | Percent Control (PIK3C2B): 86% | Percent Control (PIK3C2G): 100% | Percent Control (PIK3CA(C420R)): 100% | Percent Control (PIK3CA(E542K)): 96% | Percent Control (PIK3CA(E545A)): 100% | Percent Control (PIK3CA(E545K)): 91% | Percent Control (PIK3CA(H1047L)): 75% | Percent Control (PIK3CA(H1047Y)): 100% | Percent Control (PIK3CA(I800L)): 93% | Percent Control (PIK3CA(M1043I)): 100% | Percent Control (PIK3CA(Q546K)): 100% | Percent Control (PIK3CA): 76%

Cl.O=C(Nc1ccc(Oc2ccc3[nH]c(NC(=O)c4ccco4)nc3c2)cc1)Nc1cc(C(F)(F)F)ccc1F [GW683134A]
Percent Control (PDGFRB): 0.3% | Percent Control (PDPK1): 67% | Percent Control (PFCDPK1(P.falciparum)): 84% | Percent Control (PFPK5(P.falciparum)): 100% | Percent Control (PFTAIRE2): 87% | Percent Control (PFTK1): 100% | Percent Control (PHKG1): 100% | Percent Control (PHKG2): 95% | Percent Control (PIK3C2B): 100% | Percent Control (PIK3C2G): 83% | Percent Control (PIK3CA(C420R)): 100% | Percent Control (PIK3CA(E542K)): 99% | Percent Control (PIK3CA(E545A)): 100% | Percent Control (PIK3CA(E545K)): 100% | Percent Control (PIK3CA(H1047L)): 78% | Percent Control (PIK3CA(H1047Y)): 100% | Percent Control (PIK3CA(I800L)): 100% | Percent Control (PIK3CA(M1043I)): 100% | Percent Control (PIK3CA(Q546K)): 100% | Percent Control (PIK3CA): 100%

COc1cc(/C=N/Nc2ncnc3[nH]ncc23)ccc1O [GW578748X]
Percent Control (PDGFRB): 38% | Percent Control (PDPK1): 83% | Percent Control (PFCDPK1(P.falciparum)): 18% | Percent Control (PFPK5(P.falciparum)): 100% | Percent Control (PFTAIRE2): 96% | Percent Control (PFTK1): 100% | Percent Control (PHKG1): 100% | Percent Control (PHKG2): 88% | Percent Control (PIK3C2B): 72% | Percent Control (PIK3C2G): 51% | Percent Control (PIK3CA(C420R)): 97% | Percent Control (PIK3CA(E542K)): 63% | Percent Control (PIK3CA(E545A)): 82% | Percent Control (PIK3CA(E545K)): 59% | Percent Control (PIK3CA(H1047L)): 18% | Percent Control (PIK3CA(H1047Y)): 84% | Percent Control (PIK3CA(I800L)): 51% | Percent Control (PIK3CA(M1043I)): 43% | Percent Control (PIK3CA(Q546K)): 62% | Percent Control (PIK3CA): 82%

COc1cccc(-c2c[nH]c3c(N/N=C/c4ccncc4)ncnc23)c1 [GW814408X]
Percent Control (PDGFRB): 5.5% | Percent Control (PDPK1): 78% | Percent Control (PFCDPK1(P.falciparum)): 5.2% | Percent Control (PFPK5(P.falciparum)): 97% | Percent Control (PFTAIRE2): 78% | Percent Control (PFTK1): 95% | Percent Control (PHKG1): 100% | Percent Control (PHKG2): 100% | Percent Control (PIK3C2B): 100% | Percent Control (PIK3C2G): 92% | Percent Control (PIK3CA(C420R)): 100% | Percent Control (PIK3CA(E542K)): 100% | Percent Control (PIK3CA(E545A)): 100% | Percent Control (PIK3CA(E545K)): 100% | Percent Control (PIK3CA(H1047L)): 99% | Percent Control (PIK3CA(H1047Y)): 78% | Percent Control (PIK3CA(I800L)): 100% | Percent Control (PIK3CA(M1043I)): 99% | Percent Control (PIK3CA(Q546K)): 100% | Percent Control (PIK3CA): 95%

COc1cc2ncnc(Nc3ccc4c(cnn4Cc4ccccc4)c3)c2cc1OC.Cl [GW282449A]
Percent Control (PDGFRB): 100% | Percent Control (PDPK1): 100% | Percent Control (PFCDPK1(P.falciparum)): 57% | Percent Control (PFPK5(P.falciparum)): 100% | Percent Control (PFTAIRE2): 100% | Percent Control (PFTK1): 100% | Percent Control (PHKG1): 100% | Percent Control (PHKG2): 100% | Percent Control (PIK3C2B): 100% | Percent Control (PIK3C2G): 97% | Percent Control (PIK3CA(C420R)): 100% | Percent Control (PIK3CA(E542K)): 100% | Percent Control (PIK3CA(E545A)): 100% | Percent Control (PIK3CA(E545K)): 100% | Percent Control (PIK3CA(H1047L)): 100% | Percent Control (PIK3CA(H1047Y)): 100% | Percent Control (PIK3CA(I800L)): 99% | Percent Control (PIK3CA(M1043I)): 100% | Percent Control (PIK3CA(Q546K)): 100% | Percent Control (PIK3CA): 100%

CN1CCN(C(=O)c2ccc(NC(=O)Nc3ccc(N(C)c4ccnc(Nc5ccc(CS(C)(=O)=O)cc5)n4)cc3)cc2)CC1.Cl [GW830263A]
Percent Control (PDGFRB): 0% | Percent Control (PDPK1): 68% | Percent Control (PFCDPK1(P.falciparum)): 71% | Percent Control (PFPK5(P.falciparum)): 95% | Percent Control (PFTAIRE2): 100% | Percent Control (PFTK1): 81% | Percent Control (PHKG1): 100% | Percent Control (PHKG2): 100% | Percent Control (PIK3C2B): 100% | Percent Control (PIK3C2G): 100% | Percent Control (PIK3CA(C420R)): 100% | Percent Control (PIK3CA(E542K)): 98% | Percent Control (PIK3CA(E545A)): 100% | Percent Control (PIK3CA(E545K)): 97% | Percent Control (PIK3CA(H1047L)): 96% | Percent Control (PIK3CA(H1047Y)): 100% | Percent Control (PIK3CA(I800L)): 98% | Percent Control (PIK3CA(M1043I)): 100% | Percent Control (PIK3CA(Q546K)): 100% | Percent Control (PIK3CA): 98%

CCS(=O)(=O)c1ccc(OC)c(Nc2ncc(-c3cccc(F)c3)o2)c1 [GW621970X]
Percent Control (PDGFRB): 5.4% | Percent Control (PDPK1): 100% | Percent Control (PFCDPK1(P.falciparum)): 4.1% | Percent Control (PFPK5(P.falciparum)): 100% | Percent Control (PFTAIRE2): 100% | Percent Control (PFTK1): 95% | Percent Control (PHKG1): 100% | Percent Control (PHKG2): 100% | Percent Control (PIK3C2B): 100% | Percent Control (PIK3C2G): 100% | Percent Control (PIK3CA(C420R)): 100% | Percent Control (PIK3CA(E542K)): 100% | Percent Control (PIK3CA(E545A)): 100% | Percent Control (PIK3CA(E545K)): 100% | Percent Control (PIK3CA(H1047L)): 100% | Percent Control (PIK3CA(H1047Y)): 97% | Percent Control (PIK3CA(I800L)): 100% | Percent Control (PIK3CA(M1043I)): 93% | Percent Control (PIK3CA(Q546K)): 100% | Percent Control (PIK3CA): 100%
